Compound activity (PubChem BioAssay)
A selection: hits, their analogues and other compounds. The true share with any hit is near 2.5%.
PfM18AAP inh-1: blocks P. falciparum M18 aspartyl aminopeptidase; AID 1822; recombinant PfM18AAP, H-Glu-NHMec fluorogenic cleavage; inhibition, % at 7.35 µM; actives 1.2% (n = 290,000);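 active means inhibition above the campaign mean inhibition over all tested compounds plus 3 SD, cut at about 28% in these data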;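 further: 0% = plate median of test compound wells and 100% = 2 mM ZnCl2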
p97 inhibitor: inhibitors of human p97 ATPase; recombinant p97 ATPase, Kinase-Glo ATP luminescence, 3 h; inhibition, % at 8 µM; AID 1481; P55072; actives 0.42% (n = 220,000); in the data active means inhibition above about 15%;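 further: 0% = DMSO vehicle and 100% = wells lacking enzyme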
G6PDH CS: inhibits Leuconostoc G6PDH, flagging false hits in G6PDH-based assays | Purified L. mesenteroides G6PDH, diaphorase/resazurin coupled fluorescence, 45 min | inhibition, % at 5 µM | actives 0.12% (n = 200,000) | AID 1020; in the data active means inhibition above about 50%
UBC9 SUMO inh: SUMOylation inhibition; P63279; HTRF SUMOylation assay, SAE1/SAE2 + UBC9, in vitro; inhibition, % at 35 µM; actives 0.36% (n = 290,000); AID 2006; in the data active means inhibition above about 50%, passing the limit was not always enough; inconclusive means no clear call, values can overlap the other calls
Target sequence (P63279 whole entry, looked up): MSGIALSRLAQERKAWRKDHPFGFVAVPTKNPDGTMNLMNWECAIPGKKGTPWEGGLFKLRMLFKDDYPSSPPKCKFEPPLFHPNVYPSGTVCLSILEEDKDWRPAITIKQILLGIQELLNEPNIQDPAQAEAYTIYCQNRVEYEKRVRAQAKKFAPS
HDAC3 inh: inhibitors of human histone deacetylase 3; O15379; recombinant HDAC3, fluorogenic peptide/trypsin coupled, fluorescence; inhibition, % at 8.3 µM; actives 0.15% (n = 320,000); AID 2718; in the data active means inhibition above about 26%, passing the limit was not always enough; inconclusive means no clear call, values can overlap the other calls
PHOSPHO1 inh: PHOSPHO1 (human) inhibition. Q8TCT1. recombinant PHOSPHO1, absorbance phosphatase assay. inhibition, % at 13.3 µM. actives 1.1% (n = 290,000). AID 1565; in the data active means inhibition above about 60%
Target sequence (Q8TCT1 whole entry, looked up): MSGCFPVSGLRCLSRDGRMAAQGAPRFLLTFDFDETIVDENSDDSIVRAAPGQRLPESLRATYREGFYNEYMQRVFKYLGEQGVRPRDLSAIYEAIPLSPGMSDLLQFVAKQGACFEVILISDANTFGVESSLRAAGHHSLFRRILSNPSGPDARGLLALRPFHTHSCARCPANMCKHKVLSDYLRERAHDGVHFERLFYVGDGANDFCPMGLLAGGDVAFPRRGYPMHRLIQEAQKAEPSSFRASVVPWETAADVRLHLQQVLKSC
PfM18AAP inh-2: PfM18AAP inhibition, confirmation; actives 28% (n = 2,400); inhibition, % at 7.35 µM; shares compounds with PfM18AAP inh-1; recombinant PfM18AAP, H-Glu-NHMec fluorogenic cleavage;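 active means mean inhibition over replicate wells above the hit cutoff set for the earlier primary screen, cut at about 29% in these data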;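 further: 0% = median of test compound wells and 100% = 2 mM ZnCl2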
CTSL1 counter: counter-screen for PFM18AAP inhibitors: confirmation of human cathepsin L inhibitors; shares compounds with PfM18AAP inh-1; purified cathepsin L1, Z-Leu-Arg-MCA fluorescence; inhibition, % at 5.96 µM; 2,400 tested, under 10 active;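 active means average inhibition across replicates above the hit cutoff set in the earlier primary screen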;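 further: 0% = median of test compound wells and 100% = Z-Phe-Ala-diazomethylketone 1 µM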
Numbers without * were called inactive; u = inconclusive; x = no result shown.

SMILES	PfM18AAP inh-1	p97 inhibitor	G6PDH CS	UBC9 SUMO inh	HDAC3 inh	PHOSPHO1 inh	PfM18AAP inh-2	CTSL1 counter
CC(=O)Nc1ccc(NC(=O)CSc2nc3[nH]ncc3c(=O)n2-c2ccccc2)cc1	49*	x	x	6	4	38	1	-6
Cc1ccccc1OCc1n[nH]c(=S)n1Cc1ccccc1	20	-3	0	9	-2	-19	x	x
O=C1OC(/C(=C\Nc2ccccc2)[N+](=O)[O-])c2ccccc21 (centres undefined)	47*	9	x	9	6	38	-36	-3
Cc1ccc(O)c(N=CC2=C(O)c3ccccc3C2=O)c1	71*	-5	9	26	3	6	-15	5
Cc1c(-c2ccccc2)[n+](=O)c(-c2ccc(Cl)cc2)c(C)n1[O-]	5	1	19	21	1	41	x	x
O=C(O)CCOc1ccc2c(c1)OCCO2	63*	4	14	-8	8	14	-45	-3
CCn1c(=O)c2sccc2n(Cc2ccc(C)cc2)c1=O	-10	x	x	8	2	24	x	x
NNc1nc2ccc(F)cc2s1	37*	-7	12	-6	-8	6	29*	0
CCc1cccc(C)c1NC(=O)COC(=O)CSCc1ccccc1	x	x	x	x	0	x	x	x
O=C(CCc1nnc2ccc(NCc3ccco3)nn12)Nc1ccccn1	26	x	x	16	0	33	x	x
NNc1nccc(Nc2ccccc2C(=O)O)n1	43*	-2	-17	12	-4	26	26	3
Cc1cccc2sc(NNC(=O)C3=COCCO3)nc12	43*	5	14	-14	-1	20	18	2
NS(=O)(=O)c1ccc(-c2ccc(/C=C3\NC(=S)NC3=O)o2)cc1	37*	x	x	54	6	-16	12	-1
COc1ccccc1N1CCN(C2=Nc3cccc4cccc2c34)CC1	11	-10	3	-8	6	-15	x	x
COc1cccc(C2=CC(c3ccc(C)cc3)n3ncnc3N2)c1 (centres undefined)	18	6	0	27	0	-15	x	x
COc1ccc(C(=O)c2ccc(Cl)cc2)cc1	-11	-6	4	15	0	-9	x	x
COc1cc(N=c2ssnc2Cl)cc(OC)c1OC	39*	0	-3	-26	36*	-67	-53	3
Cc1cc(C)c2nc(-c3ccccn3)cc(C(=O)Nn3cnnc3)c2c1	44*	1	0	11	-2	-1	29*	-4
Oc1ccc(/C=N/Nc2nccnc2Cl)c(O)c1	35*	-5	2	-34	9	1	-7	3
O=C1/C(=C\c2ccc(O)c(O)c2)N=C2CCCCCN12	65*	0	x	-18	2	20	56*	4
CN1CCC(OC(=O)c2ccc(Cl)cc2Cl)CC1	-2	3	5	2	-6	21	x	x
CC(=S)/C=C1\Sc2ccccc2N1C	37*	4	-4	20	18	51	5	5
Cc1ccc2nc(/C(C#N)=C/c3ccc(O)c(O)c3)[nH]c2c1	60*	x	x	-4	2	x	36*	4
N#Cc1c(Nc2ccccc2C(F)(F)F)s[nH]c1=O	36*	5	x	18	2	24	2	-6
O=C(C/C=N\OCc1ccc([N+](=O)[O-])cc1)Nc1ccc(Cl)cc1	-14	2	0	-17	0	28	x	x
SMILES	PfM18AAP inh-1	p97 inhibitor	G6PDH CS	UBC9 SUMO inh	HDAC3 inh	PHOSPHO1 inh	PfM18AAP inh-2	CTSL1 counter
Cc1cc(C)cc(OCC(=O)N(Cc2ccccc2)C2CCS(=O)(=O)C2)c1 (centres undefined)	0	x	x	-22	-5	12	x	x
Cc1nc(SCC(=O)Nc2ccccc2Cl)oc1C	-3	x	x	0	4	-42	x	x
O=C(NC(=S)NNC(=O)c1ccccc1O)c1cccnc1	5	1	5	14	5	-6	x	x
CN(C)c1ccc(NC(=O)CSc2nc(N)c(C(=O)Nc3ccc(N(C)C)cc3)s2)cc1	6	0	2	-8	-3	2	x	x
Cc1ccc(NC2=CC(=O)C(=O)c3ccccc32)c(C)c1	x	x	x	x	2	x	x	x
O=[N+]([O-])c1cc2c(cc1/C=N/NS(=O)(=O)c1ccc(Br)cc1)OCO2	50*	2	8	-18	3	29	13	-2
Cc1ccc(N2CC(C(=O)N3CCOCC3)CC2=O)cc1Cl (centres undefined)	9	x	x	-19	9	-3	x	x
CCOC(=O)c1cc(S(=O)(=O)NCc2ccco2)cn1C	0	x	x	3	0	14	x	x
Cc1onc(-c2ccccc2)c1C(=O)Nc1ccc(S(=O)(=O)NC(C)(C)C)cc1	2	2	24	9	1	22	x	x
Cc1ccc(C(c2c(C)[nH][nH]c2=O)c2c(C)[nH][nH]c2=O)cc1[N+](=O)[O-]	34*	6	10	0	0	-21	23	2
Cc1ccc(-n2nc3ccc(N)cc3n2)cc1Cl	32*	x	x	25	-3	26	-42	-1
c1ccc(NCn2cncn2)nc1	87*	1	-6	2	-5	-9	66*	3
CC1=NN(c2nc(-c3ccc(F)cc3)cs2)C(=O)C1	10	7	-1	-7	-3	16	x	x
COc1cccc(C(=O)Nc2cccc(-c3ccc4nncn4n3)c2)c1OC	9	6	5	-3	-2	-5	x	x
N#CCCN1CCN(C(=S)c2ccc(-c3cccc(Cl)c3)o2)CC1	-12	-7	8	-8	5	25	x	x
CCNc1nc(NCC)nc(Nn2cnnc2)n1	32*	-4	-3	9	-3	-26	26	3
O=C(NCc1ccco1)c1cc2cc(Br)ccc2o1	33*	x	x	13	-3	-32	-13	-3
O=C(NNC(=S)Nc1ccccc1)NNC(=S)Nc1ccccc1	39*	1	18	4	-6	-68	60*	-5
CN(C)/C=C/C(=O)c1ccc([N+](=O)[O-])c(CS(=O)(=O)c2ccc(Cl)cc2)c1	-4	x	x	15	2	15	x	x
Oc1ccc(/C=N/Nc2ccc(Cl)nn2)c(O)c1O	65*	x	x	44	3	11	49*	-1
